Data as given in PubChem BioAssay AID504546 (Broad Institute, 2011).
Records with an inconclusive call do not appear. Calls of active or inactive are those of the source.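 Rule for the calls: active = every repeat run fits a falling-signal curve with half-maximal potency within ten times top tested dose; inconclusive = runs disagree, or flat moderate drop, or poor fit; inactive = every run inactive, including signal moving upward.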

Assay: inhibition of ADP-Glo detection reagents, dose response, artefact control for CDK5 inhibitor project, biochemical, luminescence, cherry-picked samples, set 2 (AID 504546);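 note: 0% = DMSO wells and -100% = wells lacking ADP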
Conditions: ADP-Glo detection reagent counter screen, 5 uM ADP; series mostly up to 30 µM; activity change, negative = inhibition: at the top concentration
With C=CC(=O)Nc1ccc(Nc2nc(NC3CCC(N(C)C)CC3)nc3c2ncn3C(C)C)cc1 (stereo not given) the “activity change, negative = inhibition” value was 7.33% (inactive). In the case of CC(C)n1cnc2c(Nc3cccc(Cl)c3)nc(N(CCO)CCCO)nc21, the “activity change, negative = inhibition” value is reported as 3.17% (inactive). In the case of CCNc1nc(N)nc(-c2cc(Cl)ccc2O)n1, the “activity change, negative = inhibition” value is reported as -11.2% (inactive). For Oc1[nH]c2ccccc2c1C1=NCCCCC1, the “activity change, negative = inhibition” value was -3.84% (inactive). With COc1ccc2nc(C(F)(F)C(F)(F)F)c(C#N)c(N)c2c1 the “activity change, negative = inhibition” value was 4.41% (inactive). In the case of COc1cc(C(=O)N2CCN(c3ccccn3)CC2)cc(OC)c1OC, the “activity change, negative = inhibition” value is reported as -10.2% (inactive). With OCCCNc1nccc(-c2cc(Nc3cccc(Cl)c3)ncn2)n1 the “activity change, negative = inhibition” value was 5.63% (inactive). With Cc1nn(-c2ccccn2)c2c1C(=O)CC(C)(C)C2Br (stereo not given) the “activity change, negative = inhibition” value was 13.7% (inactive). In the case of CCC(C)(C)C1CCc2[nH]nc(C(=O)NCCN3CCOCC3)c2C1 (stereo not given), the “activity change, negative = inhibition” value is reported as -8.52% (inactive). In the case of CCOc1cc(C(=O)N2CCN(c3ccccn3)CC2)cc(OCC)c1OCC, the “activity change, negative = inhibition” value is reported as 5.42% (inactive). For Oc1ccc(-c2nc(-c3ccc(O)c(O)c3)cs2)cc1, the “activity change, negative = inhibition” value was 8.38% (inactive). For CC(C)(C)c1ccc(C(=O)O/N=C(\N)c2ccccn2)cc1, the “activity change, negative = inhibition” value was 5.19% (inactive). In the case of O=C(c1ccc2c(c1)OCCO2)N1CCN(c2ccccn2)CC1, the “activity change, negative = inhibition” value is reported as 14.4% (inactive). With COc1cc(/C=N/Nc2ccc(C(F)(F)F)cn2)cc(OC)c1O the “activity change, negative = inhibition” value was 1.2% (inactive). In the case of COc1ccc2nc(C)cc(Nc3ccc(C)cc3)c2c1, the “activity change, negative = inhibition” value is reported as 13.1% (inactive). For COc1ccc(Nc2nccc(-c3cccc(N)c3)n2)cc1, the “activity change, negative = inhibition” value was -4.84% (inactive). In the case of O=c1c(O)cccc2cc(O)c(O)c(O)c12, the “activity change, negative = inhibition” value is reported as 0.618% (inactive). In the case of COc1cccc(C(=O)c2sc(NC(C)C)nc2N)c1, the “activity change, negative = inhibition” value is reported as 6.22% (inactive). In the case of CC(C)n1cnc2c(Nc3ccc(F)c(Cl)c3)nc(NCCO)nc21, the “activity change, negative = inhibition” value is reported as -2.2% (inactive). In the case of O=C(c1ccc2c(c1)OCO2)N1CCN(c2ccccn2)CC1, the “activity change, negative = inhibition” value is reported as 13% (inactive). In the case of CCN1C(=O)/C(=C2/Sc3ccc(OC)cc3N2C)SC1=Nc1cccc(O)c1, the “activity change, negative = inhibition” value is reported as 11.8% (inactive). In the case of C=CCNc1nc(N)c(C(=O)c2ccc3c(c2)OCO3)s1, the “activity change, negative = inhibition” value is reported as -0.228% (inactive). With COc1ccc(Nc2nccc(-c3ccc([N+](=O)[O-])cc3)n2)cc1 the “activity change, negative = inhibition” value was -11.6% (inactive). With CC(C)n1cnc2c(NCc3ccccc3)nc(NCc3ccccc3)nc21 the “activity change, negative = inhibition” value was 20.6% (inactive). In the case of Cc1[nH]nc2c1-c1nc3ccccc3nc1C(C)(C)C2, the “activity change, negative = inhibition” value is reported as 7.67% (inactive). In the case of O=[N+]([O-])c1ccc2c(c1)-c1ccccc1C2=NO, the “activity change, negative = inhibition” value is reported as 7.51% (inactive). With CCc1cc(C(=O)c2ccc(OC)cc2)c(N)s1 the “activity change, negative = inhibition” value was 15.9% (inactive). With Cc1nc(Nc2ccccc2)sc1C(=O)c1ccc(F)cc1 the “activity change, negative = inhibition” value was 5.44% (inactive). In the case of COc1ccc(Nc2nc(N)c(C(=O)c3ccc(OC)cc3)s2)cc1, the “activity change, negative = inhibition” value is reported as -7.71% (inactive). For COc1ccc(Nc2nc(N)c([N+](=O)[O-])c(N3CCCC3)n2)cc1, the “activity change, negative = inhibition” value was -1.93% (inactive). In the case of O=C(O)c1ccc(/C=N\Nc2ccccn2)cc1, the “activity change, negative = inhibition” value is reported as -6.4% (inactive). In the case of Cc1nn(-c2nccs2)c2c1C(=O)CC(C)(C)C2Br (stereo not given), the “activity change, negative = inhibition” value is reported as 16% (inactive). For COc1cc2ccccc2ccc1=NO, the “activity change, negative = inhibition” value was 15.2% (inactive). In the case of COc1cccc(OC)c1C(=O)N1CCN(c2ccccn2)CC1, the “activity change, negative = inhibition” value is reported as 11.9% (inactive). With CC(C)n1cnc2c(Nc3cccc(Cl)c3)nc(NCCCO)nc21 the “activity change, negative = inhibition” value was -8.77% (inactive).
